Test results: PubChem BioAssay (NCATS)
Values joined by “and” are separate entries in the source; they are usually repeats but may differ in a detail not shown here. Identical values can stand only once. Records with an inconclusive call do not appear. The source holds several records for some structures; these can differ, active in one and inactive in another. Active and inactive are the calls of the source. Unless noted, the call rests on the fitted dose curve; in most records, active means well fitted curve in the direction sought with a large enough effect; inconclusive means small, poorly fitted or top-dose-only effect, or another doubt; inactive means no such curve, though single readings can be large; an effect the other way counts as inactive or inconclusive.

Tests used:
[1] = P-glycoprotein substrates identified in KB-3-1 adenocarcinoma cell line, qHTS therapeutic library screen (AID 1346986); further: nearly all actives have a fitted effect of over 60% in size;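 further: potency means the concentration at half of the fitted maximal effect; potency is for cytotoxicity meaning loss of cell viability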; on activity change, negative = cytotoxicity: on the % scale 0 is the no-effect control and ±100 the full control effect
Method in brief: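 In 1536-well format, 500 cells/well received pinned compound titrations and were incubated 72 h, 5% CO2. Viability was read by CellTiter-Glo; cytotoxic if AC50 < 10 uM and efficacy >50%.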

[2] = P-glycoprotein substrates identified in KB-8-5-11 adenocarcinoma cell line, qHTS therapeutic library screen (AID 1346987); further: nearly all actives have a fitted effect of over 65% in size; further: potency means the concentration at half of the fitted maximal effect; on activity change, negative = cytotoxicity: on the % scale 0 is the no-effect control and ±100 the full control effect
Method in brief: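 Compounds are pinned in dose-response onto KB-8-5-11 cells (500 cells/well, colchicine-free medium) and left 72 h at 37 degree C. CellTiter-Glo luminescence then yields AC50 values.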

[3] = Drug repurposing screens with cells derived from glioblastoma tumor samples (AID 1345199); settings: GBM patient neurospheres viability, ATP luminescence, 48 h; further: nearly all actives have a fitted effect of over 40% in size; further: potency means the concentration at half of the fitted maximal effect; on activity, negative = cell killing: on the % scale 0 is the no-effect control and ±100 the full control effect
Method in brief: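 Primary testing used CD133+ neurospheres from four GBM patients, seven concentrations, 48 h exposure and ATP-based viability; confirmation added three slower-growing patient lines.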

[4] = Primary qHTS for inhibitors of nuclear receptor binding SET domain protein 2 (NSD2) in an isogenic RCH-ACV NSD2 p.E1099K mutant (9B) (AID 1645876); further: nearly all actives have a fitted effect of over 70% in size; further: potency means the concentration at half of the fitted maximal effect; on activity change, negative = viability loss: on the % scale 0 is the no-effect control and ±100 the full control effect
[5] = Primary qHTS for inhibitors of nuclear receptor binding SET domain protein 2 (NSD2) in an RCH-ACV wild type WT cells (2C) (AID 1645877); further: nearly all actives have a fitted effect of over 70% in size; further: potency means the concentration at half of the fitted maximal effect
[6] = molecular target: Glutathione peroxidase 1 (Homo sapiens) (UniProt P07203); test: Primary qHTS Assay for Inhibitors of Recombinant Selenoprotein Glutathione Peroxidase 1 (GPX1) (AID 1845191); further: nearly all actives have a fitted effect of over 65% in size; further: potency means the concentration at half of the fitted maximal effect
Method in brief: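 GR-coupled readout: NADPH consumption tracked by fluorescence, ex 340/em 450 nm, at t=0 and after 15 min at RT. Final mix 10 nM GPX1, 1 mM GSH, 0.5 mM CHP, 0.5 mM NADPH, 100 nM GR, 0.01% BSA, following 30 min enzyme–compound preincubation.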

[7] = molecular target: Phospholipid hydroperoxide glutathione peroxidase GPX4 (Homo sapiens) (UniProt P36969); test: Primary qHTS Assay for Inhibitors of Recombinant Selenoprotein Glutathione Peroxidase 4 (GPX4) (AID 1845192); settings: outcome: dose series up to 50 µM unless noted; further: nearly all actives have a fitted effect of over 65% in size
Method in brief: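 Steps: GPX4 plus compound, 30 min RT; add GR/GSH/NADPH master mix; start with cumene hydroperoxide; read 340/450 nm fluorescence at 0 and 15 min. Finals were 200 nM GPX4, 1 mM GSH, 0.5 mM CHP, 0.5 mM NADPH, 100 nM GR.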

[8] = qHTS drug screen for cell cycle checkpoint inhibitors in PARPi-resistant BRCA-mutant ovarian cancer cell lines. (AID 1963452; calls by dose curve; further: potency means the concentration at half of the fitted maximal effect); settings: PEO1/OlaR viability, CellTiter-Glo luminescence, 96 h; for Z-AUC: stronger effect = lower value
Method in brief: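 PEO1, PEO4 and PEO1/OlaR ovarian cancer cells, 600 per well, exposed 96 h at 37C to a dilution series. Viability read by CellTiter-Glo luminescence, normalized to DMSO and empty wells; activity summarized as Z-AUC.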

[9] = at 45.9 µM (top of the series), tumour line B
[10] = measured here: PEO1 parental Z-AUC
[11] = at 46.1 µM (top of the series), tumour line C
[12] = at 45.9 µM (top of the series), tumour line D

Chain of Phospholipid hydroperoxide glutathione peroxidase GPX4 (Homo sapiens) (P36969 whole entry, looked up): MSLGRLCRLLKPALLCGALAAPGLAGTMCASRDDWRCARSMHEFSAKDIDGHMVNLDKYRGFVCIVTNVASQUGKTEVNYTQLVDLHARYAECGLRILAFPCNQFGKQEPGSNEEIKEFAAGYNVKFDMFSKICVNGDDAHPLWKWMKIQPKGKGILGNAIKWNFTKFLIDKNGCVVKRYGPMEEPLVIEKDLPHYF
Chain of Glutathione peroxidase 1 (Homo sapiens) (P07203 whole entry, looked up): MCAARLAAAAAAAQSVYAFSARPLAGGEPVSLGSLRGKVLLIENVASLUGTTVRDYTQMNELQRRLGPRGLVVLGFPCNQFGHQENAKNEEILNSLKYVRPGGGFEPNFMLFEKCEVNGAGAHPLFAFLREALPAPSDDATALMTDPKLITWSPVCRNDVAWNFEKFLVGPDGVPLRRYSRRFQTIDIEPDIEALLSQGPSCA

COC(=O)[C@]12CCC(C)(C)C[C@@H]1[C@@H]1C(=O)C=C3[C@]4(C)C=C(C#N)C(=O)C(C)(C)[C@@H]4CC[C@@]3(C)[C@]1(C)CC2
Potency [1]: 1.46 µM (active)
Potency [2]: 1.46 µM (active)

NCCNCCN
Potency [2]: inactive
activity, negative = cell killing [3, 9]: -28% (inactive)
Potency ([3]; tumour line A): 28.2 µM (active)

COc1cc(/C=C(\C#N)C(N)=O)cc(CSc2nc3ccccc3s2)c1O
Potency [1]: inactive
Potency [2]: inactive
Potency [4]: inactive
Potency [5]: inactive
Potency [6]: inactive

CN1C/C=C/CCOc2cccc(c2)-c2ccnc(n2)Nc2cccc(c2)C1
Potency [1]: 0.092 µM (active)
Potency [2]: 0.231 µM (active)
Potency [4]: 0.092 µM (active)
Potency [5]: 0.0731 µM (active)
Potency [6]: inactive
Potency [7]: inactive
Potency [8]: 549 nM (active)
Z-AUC [8, 10]: -1.71
Z-AUC ([8]; measured here: PEO4 Z-AUC): -1.51

CCCCCCCCCCCCC/C=C/[C@@H](O)[C@H](CO)N(C)C
activity change, negative = cytotoxicity [1]: -2.89% [at 5.11 µM] (inactive)
outcome [2]: inactive [at 5.11 µM]
activity change, negative = viability loss [4]: -1.18% [at 4.96 µM] (inactive)
Potency [6]: inactive

Nc1ncnc2c1c(I)cn2C1OC(CO)C(O)C1O (stereo not given)
Potency [1]: 3.26 µM (active)
Potency [2]: 2.31 µM (active)
Potency [4]: 1.84 µM (active)
Potency [5]: 1.03 µM (active)
Potency [6]: inactive

Cc1nc2c(O)cccc2c(=O)[nH]1
Potency [1]: inactive
Potency [2]: inactive
Potency [4]: inactive
Potency [5]: inactive

CN1CCN(CCC=C2c3ccccc3Sc3ccc(S(=O)(=O)N(C)C)cc32)CC1
Potency [2]: 23.1 µM (active)
Potency [6]: inactive
activity, negative = cell killing [3, 11]: 4.82% (inactive)
Potency ([3]; tumour line A): 7.08 µM (active)
Potency ([3]; tumour line B): 35.5 µM (active)

COc1c(Nc2ncc(Cl)c(N[C@H]3[C@H](C(N)=O)[C@@H]4C=C[C@@H]3C4)n2)ccc2c1CCC(N1CCOCC1)CC2 (stereo not given in full)
Potency [1]: 6.51 µM (active)
Potency [2]: 4.11 µM (active)
Potency [4]: 1.05 µM (active)
Potency [5]: 3.32 µM (active)

C#Cc1cccc(Nc2ncnc3cc(OC)c(OC)cc23)c1
Potency [1]: 5.17 µM (active)
Potency [2]: 9.2 µM (active)
Potency [4]: 14.6 µM (active)
Potency [5]: 20.6 µM (active)
Potency [6]: inactive

O=C(O)c1ccc2c3c1cccc3c(=O)n1c3ccccc3nc21
Potency [1]: inactive
Potency [2]: inactive
Potency [5]: inactive
Potency [6]: inactive

CCCCCCCC[N+](C)(C)CCCCCCCC
Potency [2]: inactive

O=C1NC(=O)/C(=C/c2ccc3nccc(-c4ccncc4)c3c2)S1
Potency [1]: 1.64 µM (active)
Potency [2]: 3.66 µM (active)
Potency [4]: 920 nM (active) and 332 nM (active)
Potency [5]: 920 nM (active) and 525 nM (active)
Potency [6]: inactive
Potency [8]: 1950 nM (active)
Z-AUC [8, 10]: -1.47
Z-AUC ([8]; measured here: PEO4 Z-AUC): -1.84

C#C[C@]1(OC(C)=O)CC[C@H]2[C@@H]3CCC4=CC(=O)CC[C@@H]4[C@H]3CC[C@@]21C
Potency [2]: 3.66 µM (active)
Potency [6]: inactive
Potency [7]: inactive
activity, negative = cell killing [3, 9]: -16% (inactive)
activity, negative = cell killing [3, 11]: -23.2% (inactive)
Potency ([3]; tumour line A): 35.5 µM (active)

O=C(Nc1cc(Oc2cc(F)c(NC(=O)C3(C(=O)Nc4ccc(F)cc4)CC3)cc2F)ccn1)C1CC1
Potency [1]: 5.17 µM (active)
Potency [2]: 4.61 µM (active)
Potency [4]: 2.59 µM (active) and inactive
Potency [5]: 2.59 µM (active) and inactive
Potency [6]: inactive
Potency [7]: inactive
Z-AUC [8]: -0.419 (inactive)
Z-AUC [8, 10]: 0.97
Z-AUC ([8]; measured here: PEO4 Z-AUC): -0.43

N[C@@H](C(=O)N[C@@H]1C(=O)N2C(C(=O)O)=C(CSc3cn[nH]n3)CS[C@H]12)c1ccc(O)cc1
Potency [6]: 18 µM (active)
activity, negative = cell killing [3, 9]: -1.12% (inactive)
activity, negative = cell killing [3, 12]: -13.1% (inactive)
activity, negative = cell killing [3, 11]: 10.5% (inactive)

CCOC(=O)CN[C@@H](C(=O)N1CC[C@H]1C(=O)NCc1ccc(/C(N)=N/O)cc1)C1CCCCC1
Potency [6]: inactive
activity, negative = cell killing [3, 9]: -9.76% (inactive)
activity, negative = cell killing [3, 12]: -14.5% (inactive)
activity, negative = cell killing ([3]; at 46 µM (top of the series), tumour line A): -18.3% (inactive)
activity, negative = cell killing [3, 11]: -15.2% (inactive)

CS(=O)(=O)CCNCc1nc(-c2ccc3ncnc(Nc4ccc(OCc5cccc(F)c5)c(Cl)c4)c3c2)cs1
activity change, negative = cytotoxicity [1]: 4.91% [at 9.29 µM] (inactive)
outcome [2]: inactive [at 9.29 µM]
outcome [6]: inactive [at 9.52 µM]

N#C/C(=C(\N)Sc1ccc(N)cc1)c1ccccc1C(F)(F)F
Potency [1]: inactive
Potency [2]: inactive

COc1cc(F)ccc1-c1ncnc(Nc2cccc(CS(C)(=N)=O)c2)n1 (stereo not given)
Potency [1]: 1.46 µM (active)
Potency [2]: 5.17 µM (active)
Potency [4]: 0.525 µM (active)
Potency [5]: 0.372 µM (active)
Potency [6]: inactive
Potency [7]: inactive
Z-AUC [8]: -0.906 (inactive)
Z-AUC [8, 10]: -1.2
Z-AUC ([8]; measured here: PEO4 Z-AUC): -0.831

C[C@H]1COCCN1c1cc(C2(S(=O)(=O)C3CC3)CC2)nc(-c2ccc(NC(=S)NCCO)cc2)n1
Potency [1]: 0.103 µM (active)
Potency [2]: 0.731 µM (active)
Potency [4]: 0.059 µM (active)
Potency [5]: 0.0934 µM (active)
Potency [6]: inactive
Potency [7]: inactive
Z-AUC [8]: -1.32 (inactive)
Z-AUC [8, 10]: -1.07
Z-AUC ([8]; measured here: PEO4 Z-AUC): -1.96

C/C1=C2N=C(/C=C3N=C(/C(C)=C4\[N-]C(C(CC(N)=O)C4(C)CCC(=O)NCC(C)OP(=O)([O-])OC4C(CO)OC(n5cnc6cc(C)c(C)cc65)C4O)C4(C)N=C1C(CCC(N)=O)C4(C)CC(N)=O)C(CCC(N)=O)C\3(C)C)C(CCC(N)=O)C/2(C)CC(N)=O.[CH3-].[Co+3] (stereo not given)
activity, negative = cell killing [3, 12]: -36.9% (inactive)

CCc1c(C(=O)NNC(=O)[C@@H](O)c2cc(F)cc(F)c2)ccc(O)c1C
Potency [1]: inactive
Potency [2]: inactive
Potency [4]: inactive
Potency [5]: inactive
Potency [6]: inactive
Potency [7]: inactive
Z-AUC [8]: 1.17 (inactive)
Z-AUC [8, 10]: 0.688
Z-AUC ([8]; measured here: PEO4 Z-AUC): 1.04

CN1CCC(c2c(O)cc(O)c3c(=O)cc(-c4ccccc4Cl)oc23)C1CO (stereo not given)
Potency [1]: 0.92 µM (active)
Potency [2]: 5.17 µM (active)
Potency [4]: 0.417 µM (active)
Potency [6]: inactive
Potency [7]: inactive
Z-AUC [8]: -0.419 (inactive)
Z-AUC [8, 10]: -1.06
Z-AUC ([8]; measured here: PEO4 Z-AUC): -0.725

CCOC(=O)CCC(=O)O[C@H]1[C@H](O[C@@H]2[C@@H](C)[C@H](O[C@H]3C[C@@](C)(OC)[C@@H](O)[C@H](C)O3)[C@@H](C)C(=O)O[C@H](CC)[C@@](C)(O)[C@H](O)[C@@H](C)C(=O)[C@H](C)C[C@@]2(C)O)O[C@H](C)C[C@@H]1N(C)C
activity, negative = cell killing [3, 9]: -6.36% (inactive)
activity, negative = cell killing [3, 12]: -16.9% (inactive)
activity, negative = cell killing [3, 11]: 1.07% (inactive)
Potency ([3]; tumour line A): 35.5 µM (active)

Cn1cc(C2=C(c3cn(CCCSC(=N)N)c4ccccc34)C(=O)NC2=O)c2ccccc21
Potency [1]: 5.17 µM (active)
Potency [2]: inactive
Potency [4]: 1.46 µM (active)
Potency [5]: 1.64 µM (active)

C=CC(=O)Nc1cccc(C)c1Nc1ncc2cc(-c3c(Cl)c(OC)cc(OC)c3Cl)ccc2n1
Potency [1]: 14.6 µM (active)
Potency [2]: 9.2 µM (active)
Potency [4]: 3.66 µM (active)
Potency [5]: 4.11 µM (active)
Potency [6]: inactive
Potency [7]: inactive
Z-AUC [8]: -0.505 (inactive)
Z-AUC [8, 10]: -0.983
Z-AUC ([8]; measured here: PEO4 Z-AUC): -1.33

C=C1/C(=C\C=C2/CCC[C@]3(C)[C@@H]([C@H](C)OCCC(C)(C)O)CC[C@@H]23)C[C@@H](O)C[C@@H]1O
activity, negative = cell killing [3, 9]: -19.1% (inactive)
activity, negative = cell killing [3, 12]: -17.2% (inactive)
activity, negative = cell killing [3, 11]: -27.4% (inactive)
Potency ([3]; tumour line A): 25.1 µM (active)
